Screening data (PubChem BioAssay)
Bcl-2 Bim block – inhibitors of Bim-Bcl-2 binding, primary screen, biochemical, multiplexed, human Bcl-2 family; Apoptosis regulator Bcl-2 (Homo sapiens), P10415; Bead-based flow cytometry, Bim peptide-Bcl-2 binding; 190,000 tested, 0.06% active; inhibition, % at 10 µM; in the data active = inhibition above about 40%;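 also: 0% = no compound wells with probe peptide and 100% = reference peptide inhibitor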
Bim-Bcl-XL – inhibitors of Bim-Bcl-XL binding, primary screen, biochemical, multiplexed, bead flow cytometry, human Bcl-XL; Bim peptide-Bcl-XL binding, fluorescence; AID 1007, 2008; 190,000 tested, 0.04% active; Bcl-2-like protein 1 (Homo sapiens), Q07817; inhibition, % at 10 µM
Target sequence (Q07817 whole entry, looked up): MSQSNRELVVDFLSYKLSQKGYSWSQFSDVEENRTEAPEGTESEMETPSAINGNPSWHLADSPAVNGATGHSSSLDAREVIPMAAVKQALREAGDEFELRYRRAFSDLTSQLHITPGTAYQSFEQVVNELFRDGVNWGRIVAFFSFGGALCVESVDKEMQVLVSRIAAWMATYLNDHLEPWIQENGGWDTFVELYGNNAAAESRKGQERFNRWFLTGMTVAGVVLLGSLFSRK
PKD1 inh – inhibitors of human PKD1 kinase, biochemical, fluorescence polarization; Serine/threonine-protein kinase D1 (Homo sapiens), Q15139; PKD1 kinase fluorescence polarization assay; inhibition, % (concentration not given with the values); 200,000 tested, 0.056% active; AID 797, 2007; in the data active = inhibition above about 50%
Bim-Bcl-B – inhibitors of Bim-Bcl-B binding, primary screen, biochemical, multiplexed, human Bcl-2 family; Bcl-2-like protein 10 (Homo sapiens), Q9HD36; 190,000 tested, 0.073% active; inhibition, % at 10 µM; AID 951, 2007; bead-based flow cytometry, Bim peptide-Bcl-B binding;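 also: 0% = tracer peptide without compound and 100% = reference inhibitor peptide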
Bim-Bcl-W – inhibitors of Bim binding to Bcl-W, primary screen, biochemical, multiplexed, bead-based flow cytometry | Bcl-2-like protein 2 (Homo sapiens), Q92843 | Bim peptide-Bcl-W binding | inhibition, % at 10 µM | 190,000 tested, 0.02% active;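 also: 0% = bound tracer without compound and 100% = peptide blocker; higher means less fluorescent Bim peptide bound to Bcl-W beads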
Target sequence (Q92843 whole entry, looked up): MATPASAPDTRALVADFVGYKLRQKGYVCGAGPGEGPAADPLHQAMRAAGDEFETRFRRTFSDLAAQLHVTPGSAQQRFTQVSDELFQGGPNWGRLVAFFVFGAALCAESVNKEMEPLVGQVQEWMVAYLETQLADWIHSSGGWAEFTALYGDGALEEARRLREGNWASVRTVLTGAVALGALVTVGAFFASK
Bfl-1 Bim block – inhibitors of Bim binding to Bfl-1, primary screen, biochemical, multiplexed, bead-based flow cytometry; Bim-Bfl-1 binding inhibition; inhibition, % at 10 µM; 190,000 tested, 0.12% active; AID 1008, 2008;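 also: 0% = wells without compound plus tracer and 100% = blocker peptide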
Target sequence (Q16548 whole entry, looked up): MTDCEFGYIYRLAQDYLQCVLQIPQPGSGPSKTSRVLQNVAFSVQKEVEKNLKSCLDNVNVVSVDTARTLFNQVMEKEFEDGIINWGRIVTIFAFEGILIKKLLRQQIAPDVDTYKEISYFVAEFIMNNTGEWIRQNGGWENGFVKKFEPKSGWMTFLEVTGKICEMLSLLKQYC
Active calls of the source: *; . = no result shown. Hits are enriched below; roughly 0.26% of the tested compounds scored in any of these assays. Rule as the data show it, unless noted: active = inhibition above about 40%.

SMILES | Bcl-2 Bim block | Bim-Bcl-XL | PKD1 inh | Bim-Bcl-B | Bim-Bcl-W | Bfl-1 Bim block
CNC(=O)CC1C(=O)N(Cc2ccccc2)C(=S)N1NC(=O)c1cccc(F)c1 (configuration not stated) | 27 | 40* | 3 | 25 | 28 | 40*
Cc1ccc(-c2ccc(CCC(=O)O)n2NC(=O)c2cccs2)cc1 | 92* | 35 | -1 | . | 28 | .
COc1ccc(CCNC(=O)c2ccc3nc(-c4ccco4)c(-c4ccco4)nc3c2)cc1OC | 11 | 6 | 13 | 0 | 19 | 42*
COc1ccc(N2CCN(CCCNC(=O)CCCn3c(=O)[nH]c4ccsc4c3=O)CC2)cc1 | 62* | 1 | -6 | 67* | 4 | 30
O=C(NCCc1ccccc1)c1ccc2nc(-c3ccco3)c(-c3ccco3)nc2c1 | 16 | 10 | 1 | 7 | 19 | 45*
COc1cc(C2Nc3cccc4cccc(c34)N2)cc(OC)c1O | 16 | 12 | 1 | -3 | 42* | 57*
CCN(CC)S(=O)(=O)c1cc(C(=O)OCC(=O)c2ccc3c(c2)NC(=O)CO3)ccc1F | -8 | -11 | -3 | 0 | 0 | -9
O=C(Nc1nccs1)C1Cc2ccccc2CN1S(=O)(=O)c1ccc(F)cc1 (configuration not stated) | -4 | -2 | 2 | -2 | -2 | 0
C/C(=N\NC(=O)COc1ccc(C(C)(C)C)cc1)c1ccc2c(c1)OCCO2 | 85* | 31 | 0 | 88* | 48* | 32
Cc1[nH]n(-c2ccccc2)c(=O)c1/C=N/NC(=O)c1cccc([N+](=O)[O-])c1 | -3 | 0 | 1 | 1 | -2 | -4
O=[N+]([O-])c1ccc(Nc2c3ccccc3nc3ccccc23)cc1 | -2 | -2 | 67* | -4 | -2 | -5
Cc1cccc(NC(=S)N2CCn3cccc3C2c2cccnc2)c1 (configuration not stated) | 5 | -3 | 9 | 41* | -1 | 0
O=C(CSc1ncnc2ccccc12)Nc1ccc(N2CCOCC2)cc1 | -19 | -7 | -6 | -11 | -3 | -15
Cc1ccc(S(=O)(=O)/N=C2/C=C(Sc3ncn[nH]3)C(=O)c3ccccc32)cc1 | 18 | 0 | -10 | -5 | 13 | 62*
Cc1ccc(C)c(/C=C/C(=O)c2ccccc(=O)c2O)c1 | 24 | 17 | -1 | -29 | 23 | 41*
Cc1ccc2cc(C)c(Sc3nnnn3-c3ccccc3)nc2c1 | 26 | 42* | -11 | 23 | 28 | 40*
Cc1ccc(C)c(-n2c(SCC(=O)Nc3nonc3C)nnc2-c2ccoc2C)c1 | -5 | -3 | -6 | -3 | -4 | -2
Cc1nonc1NC(=O)CSc1nnc(-c2ccoc2C)n1C | 33 | 43* | -7 | 23 | 24 | 44*
COc1ccc(-c2c[n+]3c4n2CCCCC4=C(c2ccccc2)C3)cc1 | 1 | -1 | -10 | 0 | -2 | 0
O=C(Cn1cncc1-c1ccc([N+](=O)[O-])cc1)Nc1ccccc1F | 34 | 15 | 1 | 25 | 14 | 42*
N#CC1=C(S)N(c2ccc(F)cc2)C(c2cccs2)NC1=O (configuration not stated) | 1 | -1 | -8 | 0 | 0 | 0
O=C(Nc1ccccc1C(=O)N1CCCC1)C1COc2ccccc2O1 (configuration not stated) | 2 | -9 | 66* | -3 | -6 | -4
Cc1ccc(Cl)cc1N1CCN(C(=O)CN(c2ccccc2)S(=O)(=O)N(C)C)CC1 | -4 | -2 | 0 | -2 | 0 | -3
CC(=NCCCn1ccnc1)C1=C(O)c2ccccc2C1=O | 87* | 18 | -6 | 86* | 11 | 63*
COc1cccc(NC(=O)CSc2nncn2N)c1 | 28 | 39 | 0 | 22 | 23 | 41*
SMILES | Bcl-2 Bim block | Bim-Bcl-XL | PKD1 inh | Bim-Bcl-B | Bim-Bcl-W | Bfl-1 Bim block
COC(=O)c1ccc(C(NC(=O)OCc2ccccc2)/C(F)=C/[C@@H](C)C(=O)NCc2ccc(OC)c(OC)c2)cc1 (some centres not stated) | -1 | -4 | -9 | -5 | -1 | 0
O=[N+]([O-])c1cccc(OCc2cn3cccnc3n2)c1 | 2 | -2 | 0 | 0 | 0 | 2
COc1ccc(-c2ccc(CCC(=O)O)n2NC(=O)c2cccs2)cc1 | -10 | -7 | -10 | -8 | 0 | -23
Cc1ccc(OCc2cn3cccnc3n2)cc1 | 17 | 25 | -2 | 58* | 21 | 7
CCCn1c(=O)c(C(=O)NNS(=O)(=O)c2ccc(Cl)cc2)c(O)c2ccccc21 | 0 | -6 | 2 | -4 | -3 | 6
CN1CCc2cccc3c2[C@@H]1Cc1ccc(O)c(O)c1-3 | 40* | 22 | 15 | -12 | 51* | 40*
COc1ccc(-c2noc(COc3ccc4c(c3)OCO4)n2)cc1 | -1 | -1 | -10 | 0 | -1 | 0
COc1ccc(/C=C2\SC(=O)NC2=S)cc1OC | 53* | 9 | 4 | 28 | 18 | 16
c1ccc2c(Nc3ccc4c(c3)OCCO4)c3c(nc2c1)CCCC3 | -1 | -1 | 1 | -4 | 1 | -3
COc1ccc(/C=C/C(=O)OCC(=O)NC(=O)NC(C)(C)C)cc1 | -5 | -5 | -8 | -7 | -6 | -6
O=[N+]([O-])c1ccc(N/N=C/c2ccc(O)c(O)c2O)c(S(=O)(=O)N2CCOCC2)c1 | 27 | 15 | -1 | 10 | 40* | 63*
O=C(Cc1ccccc1)N/N=C/c1cccn1-c1ccc([N+](=O)[O-])cc1 | 31 | 25 | -7 | 50* | 26 | 21
CC(C)C(C)(C#N)NC(=O)CSc1nnc(-c2ccccc2)o1 (configuration not stated) | -9 | -15 | 2 | -6 | -1 | -12
COc1cc2c(cc1OC)C(C(=O)N1CCCCC1)C(c1ccccc1F)N(C)C2=O (configuration not stated) | 0 | -21 | 6 | -1 | 0 | -2
Cc1cc(Nc2ccccc2)nc(NCc2ccccc2)n1 | -2 | -6 | 28 | -9 | -3 | -4
Cc1ccc(CN2CCN(/N=C\C=C\c3ccccc3)CC2)cc1 | 0 | -2 | -10 | 0 | 0 | -1
COc1cccc(C(=O)/C=C/Nc2ccc(S(=O)(=O)Nc3onc(C)c3C)cc2)c1 | 82* | 3 | 7 | 78* | 17 | 53*
O=C(NN=C1CCC(c2ccccc2)CC1)c1cc2c(s1)CCCC2 (configuration not stated) | -1 | -13 | -6 | -6 | -4 | -10
O=C(COC(=O)CCCSc1nc2ccccc2[nH]1)Nc1ccc(Cl)cc1 | 4 | -7 | 0 | -2 | -1 | 3
COc1ccc(-c2noc(COc3ccc4c(c3)OCO4)n2)cc1OC | 85* | 23 | -2 | . | 18 | .
